Pf growth 96h = Primary qHTS for delayed death inhibitors of the malarial parasite plastid, 96 hour incubation; P. falciparum luciferase reporter growth, 96 h; Potency, µM (series often up to 28.7 µM), inactives show top-dose activity change, negative = inhibition, most hits filed as inhibitors; 320,000 compounds, 6.9% hits; further: on the % scale 0 is the no-effect control and ±100 the full control effect
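Erythrocytes infected with luciferase-expressing P. falciparum were dispensed at 2% hematocrit and 0.05% parasitemia (final), then incubated with compounds 96 hours at 37 C in 5% CO2. Luminescence after detection reagent addition reported growth.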
SARS PLpro yeast = qHTS of Yeast-based Assay for SARS-CoV PLP | S. cerevisiae expressing SARS-CoV PLpro, growth rescue | Potency, µM (highest dose often 32.9 µM), without a hit: top-dose activity, positive = growth rescue, usual class: activators | 330,000 compounds, 0.19% hits | AID 485353, 2010; calls by dose curve; further: 0% is about no effect; nearly all actives have a fitted effect of over 55% in size
Sm TGR block = qHTS Assay for the Inhibitors of Schistosoma Mansoni Peroxiredoxins | purified TGR, DTNB reduction, TNB absorbance 405 nm | Potency, µM (top dose mostly 114 µM), for inactives: at the highest dose activity change, negative = inhibition, hits mostly inhibitors | 360,000 compounds, 3% hits | AID 485364, 2010; further: on the % scale 0 is the no-effect control and ±100 the full control effect; nearly all actives have a fitted effect of over 60% in size
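Kinetic colorimetric format: TGR-catalysed, NADPH-driven DTNB reduction monitored via TNB absorbance. Enzyme dispensed at 20 nM; compound exposure 15 min at room temperature before reaction start.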
Pf growth 48h = Primary qHTS for delayed death inhibitors of the malarial parasite plastid, 48 hour incubation. P. falciparum luciferase growth in erythrocytes, 48 h. Potency, µM (top dose mostly 28.7 µM), inactives show top-dose activity change, negative = inhibition, usual class: inhibitors. 310,000 compounds, 5.9% hits. AID 504832, 2011; further: on the % scale 0 is the no-effect control and ±100 the full control effect
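First compound was added to culture medium, then infected red cells at 0.1% parasitemia and 2% hematocrit (final). After incubation at 37 C under 5% CO2, luciferase detection reagent was dispensed and light output recorded.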
The depositor's hits bear a star; ? = inconclusive; nt = not tested or not shown. Hits are enriched below; roughly 12% of the tested compounds scored in any of these assays. Unless noted, the call rests on the fitted dose curve; in most records, active means well fitted curve in the direction sought with a large enough effect; inconclusive means small, poorly fitted or top-dose-only effect, or another doubt; inactive means no such curve, though single readings can be large; an effect the other way counts as inactive or inconclusive. Potency means the concentration at half of the fitted maximal effect.

SMILES | Pf growth 96h | SARS PLpro yeast | Sm TGR block | Pf growth 48h
CC[N+](CC)(CC#CCO)CC#Cc1ccccc1 | 10µM* | -1% | -7% | ?
COC(=O)C1=C(c2ccc(F)cc2OCc2ccccc2)C[C@@H]2CC[C@H]1N2C(=O)NCCCOC(C)C | ? | -2% | -14% | 9.3µM*
Cc1cc(NC(=O)Cn2c(=O)n(Cc3ccccc3)c(=O)c3ccccc32)no1 | 0% | 3% | 9% | 9.3µM*
CCOc1ccc(NC(=NCc2ccc3c(c2)OCO3)SC2CC(=O)N(c3ccccc3)C2=O)cc1 (centres undefined) | ? | -3% | 1% | ?
Cc1ccc(-c2[nH]ncc2CNCCc2cnn(-c3ccccc3)c2)cc1C | ? | -2% | 0% | 13µM*
CCCCCCn1c(SCC(=O)Nc2cc(C)on2)nc2ccccc2c1=O | 6.6µM* | -2% | 8% | ?
CC(C)c1ccc(/C=C/C(=O)NC(=S)Nc2ccc(CN3CCOCC3)cc2)cc1 | 5.2µM* | -6% | -2% | ?
Cc1cc(C)c(C)c(S(=O)(=O)Nc2cccc(S(=O)(=O)Nc3ccccc3C(=O)O)c2)c1C | nt | -19% | nt | nt
Cc1ccccc1OC1C(=O)N(Cc2ccc3c(c2)OCO3)C1c1sccc1C (centres undefined) | 13µM* | -4% | -17% | ?
COc1ccc(CC(=O)NCc2nc3cccnc3n2Cc2ccc(F)cc2)cc1OC | nt | nt | 5% | nt
O=C(NCCCn1ccnc1)c1cn(-c2ccccc2)nc1-c1ccccc1 | -3% | nt | -3% | 0%
COc1cc(C(=O)Oc2cc(C)cc(C)c2)cc(OC)c1OC | -15% | 26% | 0% | 15µM*
N#Cc1ccc(NC(=O)CCc2ccc(S(=O)(=O)N3CCOCC3)cc2)cc1 | ? | 24% | 2% | nt
O=C(COC(=O)c1ccc(O)cc1O)Nc1nnc(-c2ccccc2)o1 | 8% | -4% | 3% | 3%
COC(=O)Cn1c(C2CC(=O)N(c3c(C)cccc3C)C2)nc2ccccc21 (centres undefined) | nt | nt | -5% | nt
CCCCCCCCO | ? | -4% | 0% | 39%
COc1ccccc1N1CCN(C(=O)c2cc3c(=O)n(Cc4cccnc4)ccc3nc2C)CC1 | nt | nt | 3% | nt
CC(OC(=O)Cn1[nH]c(=O)c2ccccc2c1=O)C(=O)NC1(C#N)CCCCC1 (centres undefined) | ? | 4% | -1% | 10µM*
O=C(Nc1nc2ccccc2[nH]1)c1ccccc1OC(F)F | 200% | -1% | 1% | 129%
COc1ccc(N2C(=O)CC(Sc3nnnn3-c3ccc(F)cc3)C2=O)cc1 (centres undefined) | ? | -6% | nt | 2%
Oc1ccc(/C=N/Nc2nc(-c3cccnc3)nc3ccccc23)c(O)c1 | ? | 1% | 4% | 9.3µM*
Cc1cccc(C)c1NC1=NC(C)(C)N=C(N)N1 | 132% | 17% | 3% | 5%
C/C(=N\NC(=O)c1cc2ccccc2cc1O)c1ccccn1 | 10% | 1% | -7% | 3.7µM*
O=C1c2ccccc2C(=O)N1CCCc1nc2ccccc2c(=O)n1CCCn1ccnc1 | 1.9µM* | 4% | 0% | -27%
Cc1ccnc(NC(=O)CNC(=O)c2ccc(Br)o2)c1 | 52% | nt | 0% | 66%
SMILES | Pf growth 96h | SARS PLpro yeast | Sm TGR block | Pf growth 48h
COCCCNC(=O)c1ccc(CS(=O)(=O)c2ccc(OC)cc2)o1 | 10µM* | 1% | ? | 18%
CCCCn1c(N)c(N(CC(C)C)C(=O)C2CCN(C(=O)c3ccc(F)cc3)CC2)c(=O)[nH]c1=O | ? | -4% | -3% | -4%
Cc1ccc(CNC(=O)c2ccc3c(c2)NC(=O)CS3)cc1 | 13% | 3% | 0% | 3%
COc1ccc(-n2nnc(C(=O)Nc3ccccc3F)c2N)cc1 | nt | nt | -3% | nt
O=C(NCc1ccco1)c1ccc(C(F)(F)F)cc1 | 11% | -9% | 2% | 10%
Cc1oc2c(O)c(O)ccc2c(=O)c1-c1cnn(-c2ccccc2)c1 | -15% | 1% | 6% | ?
CCN1C(=O)[C@H]2[C@@H](c3ccc(-c4ccc(OC)cc4)c(OC)c3)N3CCCC[C@@]3(C(=O)OC)[C@H]2C1=O | 9.3µM* | -2% | -20% | 12µM*
Cc1ccccc1NC(=O)c1c(NC(=O)c2ccco2)sc2c1CCC(C(C)(C)C)C2 (centres undefined) | nt | nt | 0% | nt
O=C(O)CCc1ccc(-c2ccc(Cl)cc2)n1Cc1ccco1 | nt | -7% | 40µM* | 4%
Clc1ccc(CCNCc2ccncc2)c(Cl)c1 | 114% | -1% | 28µM* | -12%
O=C(NCc1ccc(Cl)s1)C1CCC(=O)N(CCc2ccccn2)C1 (centres undefined) | ? | -1% | 2% | 5%
CC(=O)Nc1ccc(S(=O)(=O)/N=C2\C(=O)c3ccccc3C([O-])=C2n2cc[n+](-c3ccccn3)c2)cc1 | 4.7µM* | -1% | 7.1µM* | 1.5µM*
CN(C)CCNC(=O)/C(=C/c1ccc(-c2cccc(Cl)c2)o1)NC(=O)c1ccccc1 | 13% | -29% | 2% | 13µM*
COc1ccc(NC2c3ccccc3C(=O)N2c2cccnc2)cc1 (centres undefined) | 10µM* | 2% | 6% | ?
COc1ccc2c(c1)c1c(c(=O)n(Cc3ccccc3)c(=O)n1Cc1ccc(C)cc1)n2C | nt | nt | -4% | nt
C=CCn1c(=O)[nH]c2cc(C(=O)N3CCN(c4ccc(C(C)=O)cc4)CC3)ccc2c1=O | 6.6µM* | -12% | -14% | nt
CCOC(=O)c1sc2nc(C)c([N+](=O)[O-])c(COC)c2c1N | -9% | 0% | 1% | 10µM*

Source: PubChem
